In PubChem BioAssay (NCATS):
Inconclusive results are not listed. The source made the active and inactive calls. Unless noted, the call rests on the fitted dose curve; in most records, active means well fitted curve in the direction sought with a large enough effect; inconclusive means small, poorly fitted or top-dose-only effect, or another doubt; inactive means no such curve, though single readings can be large; an effect the other way counts as inactive or inconclusive.

Experiments:
[1] = target: Lysosomal acid glucosylceramidase (Homo sapiens) (UniProt P04062); assay: Glucocerebrosidase-p2 (AID 348; in the data active means potency below about 10 µM; further: potency means the concentration at half of the fitted maximal effect); conditions: purified GBA, blue fluorogenic substrate, 40 min
Method in brief: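 Compounds titrated from 0.6 nM upwards against 0.2 nM enzyme in pH 5.9 citric acid/KH2PO4, taurocholate, tween-20; blue fluorogenic substrate 80 uM, 40 min room temperature, stopped and read Ex 365/Em 440 for AC50.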

[2] = AP1 Signaling Pathway (AID 357; active means well fitted curve in either direction with a large enough effect, not every such curve was filed as active; further: on the % scale 0 is the no-effect control and ±100 the full control effect); conditions: ME-180 AP-1-bla reporter, EGF-induced, beta-lactamase ratio, 5 h; at 7.69 µM (top of the series) unless noted
Method in brief: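 ME-180 cells with beta-lactamase reporter under AP-1 response element, stimulated with EC50 EGF; compounds tested in titration series, 5 h at 37 °C. CCF4 substrate added 2.5 h at room temperature; 460/530 nm emission ratio gave %activity and AC50.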

[3] = target: Cytochrome P450 1A2 (Homo sapiens) (UniProt P05177); assay: p450-cyp1a2 (AID 410; calls by dose curve;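 further: -100% = full effect of reference inhibitor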)
Method in brief: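 20nM CYP1A2 with 100uM Luciferin-ME (at Km) in 100mM KPO4; compound preincubated 10 min, NADPH regeneration added, 60 min at room temperature. Luciferin quantified by luminescence after detection reagent; normalized to 57 uM furafylline.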

[4] = NFAT Signaling Pathway (AID 444; active means well fitted curve in either direction with a large enough effect, not every such curve was filed as active;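 further: carbachol stimulus at about its EC50 of 1 µM final; on the % scale 0 is the no-effect control and ±100 the full control effect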); conditions: Jurkat NFAT-bla M1, carbachol, beta-lactamase ratio, 5 h; at 7.69 µM (top of the series) unless noted
Method in brief: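 Jurkat cells with NFAT-driven β-lactamase reporter and co-expressed M1 receptor, stimulated with carbachol (final 1 uM, ~EC50), compound titration, 5 h at 37 °C. CCF4 loaded 1 h at RT; 460/530 nm ratio gave %activity and AC50.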

[5] = Stat Signaling Pathway (AID 446; active means well fitted curve in either direction with a large enough effect, not every such curve was filed as active;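 further: ME-180 cervical cancer cells given 40 pM IL-6 alongside compound; SIE-controlled beta-lactamase reporter measured as 460/530 nm FRET emission ratio; on the % scale 0 is the no-effect control and ±100 the full control effect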); conditions: ME-180 SIE beta-lactamase reporter, IL-6 stimulated, 5 h; at 7.69 µM (top of the series) unless noted
Method in brief: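 ME-180 SIE-bla cells; overnight plating; cpd + IL-6 40 pM, 5 h, 37 C; LiveBLAzer 2.5 h RT; 460/530 nm emission ratio. Normalized to 300 pM IL-6 and 125 nM JAK inhibitor controls.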

[6] = target: Glucocorticoid receptor (Homo sapiens) (UniProt P04150); assay: GR-GFP Redistribution (AID 450;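 active means compounds whose dose series gives a full or clear partial fitted curve of increased nuclear translocation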; further: potency means the concentration at half of the fitted maximal effect); conditions: U2OS GR-GFP nuclear translocation, laser cytometry, 2 h
[7] = target: Glucocorticoid receptor (Homo sapiens) (UniProt P04150); assay: GR-EFC Redistribution (AID 451; calls by dose curve; further: potency means the concentration at half of the fitted maximal effect); conditions: CHO-K1 GR-EFC translocation, beta-gal luminescence, 2 h
Method in brief: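 CHO-K1 cells expressing nuclear EA and GR-ED fragments of b-gal; compounds titrated up to 46 uM final, 2 h at 37 C. GR nuclear translocation read as complemented b-gal luminescence after 1 h RT detection.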

[8] = target: Mitogen-activated protein kinase 10 (Mus musculus) (UniProt Q61831); assay: JNK3 AlphaScreen Assay (AID 530; active means well fitted curve in either direction with a large enough effect, not every such curve was filed as active;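 further: kinase came from lysate of stimulated human HepG2 cells; signal reports phosphorylation of biotinylated GST-cJun 1-79 at Ser73 with 10 µM ATP; on the % scale 0 is the no-effect control and ±100 the full control effect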)
Method in brief: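 Pre-activated (IL-1β/TNFα) JNK3 in HepG2 lysates phosphorylates biotin-GST-cJun(1-79), 10 uM ATP; anti-phospho-cJun(Ser73) AlphaScreen read at room temperature, pH 7.6 Tris buffer. Compounds pre-incubated 15 min as titrations.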

[9] = target: 3',5'-cyclic-AMP phosphodiesterase 4B (Homo sapiens) (UniProt Q07343); assay: qHTS Assay for Inhibitors of PDE-IV (AID 607; active means well fitted activation curve with a large enough effect in the main read-out, with a control signal flat, not every such curve was filed as active; further: % of control where 0% means no effect)
Method in brief: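 ACTOne HEK293 cells carry a modified cAMP-gated CNG channel and express endogenous PDE4; plated 1000 cells/well, compounds up to 22.9 uM final. Membrane-potential dye fluorescence (ex 535/em 590) was read; parental cells received 10 uM forskolin + 100 uM RO 20-1724.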

[10] = target: Luciferin 4-monooxygenase (Photinus pyralis) (UniProt P08659); assay: Biochemical firefly luciferase enzyme assay for NPC (AID 624030);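 further: purified P. pyralis luciferase at 10 nM with luciferin and ATP substrate; 0% = DMSO and -100% = full luciferase inhibition by PTC124 control; nearly all actives have a fitted effect of over 70% in size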
Method in brief: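 Purified P. pyralis luciferase at 10 nM in 50 mM Tris Acetate (final), luminescence read within 5 minutes of enzyme addition to compounds. Activity normalised to PTC124 versus DMSO; concentration-response curves classed by r2, magnitude and activity.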

[11] = S16 Schwann cell viability assay (CellTiter-Glo assay) (AID 624031);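 further: native untransfected S16 rat Schwann cells; cellular ATP luminescence as a viability measure; plate controls were DMSO-treated cells for no effect and cell-free wells for full effect; nearly all actives have a fitted effect of over 70% in size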
Method in brief: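 Following overnight culture in 10% FBS DMEM, parental S16 rat Schwann cells are dosed for 24 h at 37 °C. Viability is read as CellTiter-Glo luminescence and expressed as % activity relative to DMSO (0%) and no-cell wells.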

[12] = S16 Schwann cell PMP22 intronic element beta-lactamase assay (AID 624044; calls by dose curve;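 further: 0% = DMSO and -100% = potassium clavulanate positive control; nearly all actives have a fitted effect of over 15% in size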)
Method in brief: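 Rat S16 Schwann cells with beta-Lac driven by a PMP22 intronic element, compound-treated 24 h at 37 °C. LiveBLAzer FRET B/G read: 460 nm normalized to potassium clavulanate vs DMSO; 535 nm FRET as viability; concentration-effect curves classified.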

[13] = qHTS profiling for inhibitors of Plasmodium falciparum proliferation (AID 504749); further: potency means the concentration at half of the fitted maximal effect; nearly all actives have a fitted effect of over 60% in size; conditions: P. falciparum in erythrocytes, SYBR Green DNA, 72 h
Method in brief: (§1)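 P. falciparum-infected erythrocytes (0.3% parasitemia, 2.5% hematocrit) incubated with compound 72 h at 37 C, 5% CO2. Parasite DNA detected by SYBR Green after lysis, overnight at room temperature; normalised to 0.29 uM artemisinin and DMSO.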

3D7 = assay: as above; conditions: P. falciparum in erythrocytes, SYBR Green DNA, 72 h; series mostly up to 28.7 µM
Method in brief: as §1

7G8 = assay: as above; conditions: P. falciparum in erythrocytes, SYBR Green DNA, 72 h; series mostly up to 28.7 µM
Method in brief: as §1

AA1029 = assay: as above; conditions: P. falciparum in erythrocytes, SYBR Green DNA, 72 h; series mostly up to 28.7 µM
Method in brief: as §1

AS120 = assay: as above; conditions: P. falciparum in erythrocytes, SYBR Green DNA, 72 h; series mostly up to 28.7 µM
Method in brief: as §1

ATS95 = assay: as above; conditions: P. falciparum in erythrocytes, SYBR Green DNA, 72 h; series mostly up to 28.7 µM
Method in brief: as §1

C2A = assay: as above; conditions: P. falciparum in erythrocytes, SYBR Green DNA, 72 h; series mostly up to 28.7 µM
Method in brief: as §1

CP185 = assay: as above; conditions: P. falciparum in erythrocytes, SYBR Green DNA, 72 h; series mostly up to 28.7 µM
Method in brief: as §1

CP191 = assay: as above; conditions: P. falciparum in erythrocytes, SYBR Green DNA, 72 h; series mostly up to 28.7 µM
Method in brief: as §1

CP192 = assay: as above; conditions: P. falciparum in erythrocytes, SYBR Green DNA, 72 h; series mostly up to 28.7 µM
Method in brief: as §1

CP194 = assay: as above; conditions: P. falciparum in erythrocytes, SYBR Green DNA, 72 h; series mostly up to 28.7 µM
Method in brief: as §1

CP201 = assay: as above; conditions: P. falciparum in erythrocytes, SYBR Green DNA, 72 h; series mostly up to 28.7 µM
Method in brief: as §1

CP203 = assay: as above; conditions: P. falciparum in erythrocytes, SYBR Green DNA, 72 h; series mostly up to 28.7 µM
Method in brief: as §1

CP211 = assay: as above; conditions: P. falciparum in erythrocytes, SYBR Green DNA, 72 h; series mostly up to 28.7 µM
Method in brief: as §1

CP215 = assay: as above; conditions: P. falciparum in erythrocytes, SYBR Green DNA, 72 h; series mostly up to 28.7 µM
Method in brief: as §1

CP217 = assay: as above; conditions: P. falciparum in erythrocytes, SYBR Green DNA, 72 h; series mostly up to 28.7 µM
Method in brief: as §1

CP237 = assay: as above; conditions: P. falciparum in erythrocytes, SYBR Green DNA, 72 h; series mostly up to 28.7 µM
Method in brief: as §1

CP238 = assay: as above; conditions: P. falciparum in erythrocytes, SYBR Green DNA, 72 h; series mostly up to 28.7 µM
Method in brief: as §1

CP247 = assay: as above; conditions: P. falciparum in erythrocytes, SYBR Green DNA, 72 h; series mostly up to 28.7 µM
Method in brief: as §1

CP250 = assay: as above; conditions: P. falciparum in erythrocytes, SYBR Green DNA, 72 h; series mostly up to 28.7 µM
Method in brief: as §1

CP252 = assay: as above; conditions: P. falciparum in erythrocytes, SYBR Green DNA, 72 h; series mostly up to 28.7 µM
Method in brief: as §1

CP256 = assay: as above; conditions: P. falciparum in erythrocytes, SYBR Green DNA, 72 h; series mostly up to 28.7 µM
Method in brief: as §1

Sequence of Glucocorticoid receptor (Homo sapiens) (P04150 whole entry, looked up, the tested form may be a part): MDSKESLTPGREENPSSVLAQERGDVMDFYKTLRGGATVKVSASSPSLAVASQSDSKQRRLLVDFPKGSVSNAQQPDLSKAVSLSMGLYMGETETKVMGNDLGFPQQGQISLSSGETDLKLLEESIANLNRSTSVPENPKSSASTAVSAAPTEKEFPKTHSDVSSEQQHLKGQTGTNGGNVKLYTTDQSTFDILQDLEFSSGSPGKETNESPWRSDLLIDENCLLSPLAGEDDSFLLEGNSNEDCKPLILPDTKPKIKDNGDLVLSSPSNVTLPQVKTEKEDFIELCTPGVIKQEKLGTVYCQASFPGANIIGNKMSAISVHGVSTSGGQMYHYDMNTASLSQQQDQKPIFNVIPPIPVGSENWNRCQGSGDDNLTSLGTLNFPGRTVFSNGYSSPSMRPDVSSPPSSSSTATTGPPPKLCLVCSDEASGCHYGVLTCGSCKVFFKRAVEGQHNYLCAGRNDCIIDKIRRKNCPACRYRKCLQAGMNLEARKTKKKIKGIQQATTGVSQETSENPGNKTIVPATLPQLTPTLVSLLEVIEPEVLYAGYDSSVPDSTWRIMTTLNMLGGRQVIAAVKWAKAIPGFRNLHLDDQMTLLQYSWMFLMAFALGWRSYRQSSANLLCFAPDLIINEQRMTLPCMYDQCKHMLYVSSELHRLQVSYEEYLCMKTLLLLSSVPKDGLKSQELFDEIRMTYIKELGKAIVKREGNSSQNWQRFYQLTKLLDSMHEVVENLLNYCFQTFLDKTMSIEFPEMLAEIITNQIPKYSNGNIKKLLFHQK
Sequence of Lysosomal acid glucosylceramidase (Homo sapiens) (P04062 whole entry, looked up): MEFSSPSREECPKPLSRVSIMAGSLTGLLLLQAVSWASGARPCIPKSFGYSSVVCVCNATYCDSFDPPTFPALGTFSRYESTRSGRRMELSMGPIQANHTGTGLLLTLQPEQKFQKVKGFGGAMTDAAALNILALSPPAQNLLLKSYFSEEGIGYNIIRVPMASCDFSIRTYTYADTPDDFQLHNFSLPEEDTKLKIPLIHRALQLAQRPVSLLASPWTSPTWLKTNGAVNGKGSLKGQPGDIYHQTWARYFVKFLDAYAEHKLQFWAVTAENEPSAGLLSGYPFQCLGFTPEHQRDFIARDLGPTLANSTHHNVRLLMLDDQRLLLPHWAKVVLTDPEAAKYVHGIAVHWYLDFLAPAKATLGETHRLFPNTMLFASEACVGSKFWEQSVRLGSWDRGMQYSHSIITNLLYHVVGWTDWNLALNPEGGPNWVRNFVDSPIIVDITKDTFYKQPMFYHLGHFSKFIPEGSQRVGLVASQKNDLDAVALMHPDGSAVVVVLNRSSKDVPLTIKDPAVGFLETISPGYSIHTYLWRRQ
Sequence of Luciferin 4-monooxygenase (Photinus pyralis) (P08659 whole entry, looked up): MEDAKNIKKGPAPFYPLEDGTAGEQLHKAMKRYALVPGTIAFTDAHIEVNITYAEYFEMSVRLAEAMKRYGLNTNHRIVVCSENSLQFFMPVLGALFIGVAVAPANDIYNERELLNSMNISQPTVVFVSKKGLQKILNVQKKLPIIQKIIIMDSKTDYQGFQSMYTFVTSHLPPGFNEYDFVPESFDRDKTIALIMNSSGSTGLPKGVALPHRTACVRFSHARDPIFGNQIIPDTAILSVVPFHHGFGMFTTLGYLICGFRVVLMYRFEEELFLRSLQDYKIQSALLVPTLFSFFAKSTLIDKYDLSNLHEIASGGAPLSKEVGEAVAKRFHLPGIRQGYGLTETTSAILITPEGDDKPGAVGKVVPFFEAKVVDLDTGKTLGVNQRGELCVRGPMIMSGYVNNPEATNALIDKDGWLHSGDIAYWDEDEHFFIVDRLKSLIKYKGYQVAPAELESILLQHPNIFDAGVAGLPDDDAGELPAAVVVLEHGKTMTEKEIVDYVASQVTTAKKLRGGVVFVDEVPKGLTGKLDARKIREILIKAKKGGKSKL
Sequence of 3',5'-cyclic-AMP phosphodiesterase 4B (Homo sapiens) (Q07343 whole entry, looked up): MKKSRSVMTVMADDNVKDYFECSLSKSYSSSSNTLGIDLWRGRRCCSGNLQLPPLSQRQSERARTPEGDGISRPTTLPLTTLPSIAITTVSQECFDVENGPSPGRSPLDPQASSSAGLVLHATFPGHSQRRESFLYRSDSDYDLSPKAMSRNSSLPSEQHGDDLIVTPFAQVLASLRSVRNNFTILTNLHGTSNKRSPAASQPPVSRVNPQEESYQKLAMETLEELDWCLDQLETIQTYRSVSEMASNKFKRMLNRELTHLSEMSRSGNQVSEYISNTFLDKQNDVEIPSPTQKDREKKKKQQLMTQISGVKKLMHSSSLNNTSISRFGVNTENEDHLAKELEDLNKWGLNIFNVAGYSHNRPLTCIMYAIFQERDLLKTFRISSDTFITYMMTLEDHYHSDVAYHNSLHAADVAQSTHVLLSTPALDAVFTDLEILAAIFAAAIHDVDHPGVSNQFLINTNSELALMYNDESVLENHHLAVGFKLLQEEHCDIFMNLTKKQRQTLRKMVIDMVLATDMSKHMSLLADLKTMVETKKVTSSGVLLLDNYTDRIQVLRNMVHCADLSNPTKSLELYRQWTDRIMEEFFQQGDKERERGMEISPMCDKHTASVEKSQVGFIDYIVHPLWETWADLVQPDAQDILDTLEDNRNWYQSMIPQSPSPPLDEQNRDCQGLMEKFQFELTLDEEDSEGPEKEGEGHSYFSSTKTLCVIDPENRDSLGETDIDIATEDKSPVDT
Sequence of Cytochrome P450 1A2 (Homo sapiens) (P05177 whole entry, looked up): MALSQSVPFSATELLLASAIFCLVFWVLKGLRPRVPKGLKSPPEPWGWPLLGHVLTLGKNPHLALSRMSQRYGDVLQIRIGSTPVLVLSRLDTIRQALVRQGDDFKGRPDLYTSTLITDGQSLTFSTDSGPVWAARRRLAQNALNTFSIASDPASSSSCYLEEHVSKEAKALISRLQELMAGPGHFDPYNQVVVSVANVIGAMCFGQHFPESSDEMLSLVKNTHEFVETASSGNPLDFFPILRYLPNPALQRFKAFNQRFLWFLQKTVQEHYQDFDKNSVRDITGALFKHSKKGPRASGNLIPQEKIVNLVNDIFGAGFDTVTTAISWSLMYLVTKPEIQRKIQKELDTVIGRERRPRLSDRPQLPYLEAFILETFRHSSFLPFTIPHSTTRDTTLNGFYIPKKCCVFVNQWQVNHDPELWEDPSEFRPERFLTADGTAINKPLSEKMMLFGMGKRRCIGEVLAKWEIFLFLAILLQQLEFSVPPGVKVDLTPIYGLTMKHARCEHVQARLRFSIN

O=C(O)[C@@H](S)[C@H](S)C(=O)O
active: Potency ([13]; parasite line A) 10 µM | Potency ([13]; parasite line B) 7.08 µM | Potency (3D7) 8.91 µM | Potency (7G8) 5.01 µM | Potency (AA1029) 10 µM | Potency (AS120) 5.62 µM | Potency (ATS95) 6.31 µM | Potency (C2A) 7.08 µM | Potency (CP185) 11.2 µM | Potency (CP191) 8.91 µM | Potency (CP192) 12 µM | Potency (CP194) 15.1 µM | Potency (CP201) 12 µM | Potency (CP203) 10.7 µM | Potency (CP211) 6.75 µM | Potency (CP215) 9.53 µM | Potency (CP217) 6.31 µM | Potency (CP237) 7.08 µM | Potency (CP238) 12.6 µM | Potency (CP247) 7.94 µM | Potency (CP250) 7.08 µM | Potency (CP252) 10 µM | Potency (CP256) 7.94 µM
inactive: Potency [1] > 11.4 µM | activity change, negative = inhibition [2] 8.2% | Potency [3] | activity change, negative = inhibition [4] -7.29% | activity, negative = inhibition [5] 1.47% | Potency [6] > 46 µM | Potency [7] > 9.22 µM | Potency [8] | Potency [9] | outcome [10] | Potency [11] | outcome [12]
